# Results: PubChem BioAssay (NCATS)
# Results filed as inconclusive are left out. A call without a number means that no potency is given here. Active and inactive are the calls of the source. Calls come from the whole dose curve; as a rule, active = well fitted curve in the direction sought with a large enough effect; inconclusive = small, poorly fitted or top-dose-only effect, or another doubt; inactive = no such curve, though single readings can be large; an effect the other way counts as inactive or inconclusive.
# Assay: qHTS of pediatric cancer cell lines to identify multiple opportunities for drug repurposing: Primary screen for RD cells (AID 1347104); note: nearly all actives have a fitted effect of over 55% in size
# Settings: RD rhabdomyosarcoma viability, CellTiter-Glo luminescence, 48 h; series mostly up to 46 µM
# How it was run: (§1)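 Following a 5-hour attachment period, cells at 500-1,000/well received compounds and were cultured for 48 hours. CellTiter-Glo was added and luminescence read to estimate viable, metabolically active cells.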
row,Structure (SMILES),Potency
1,Nc1nc(-c2ccccc2)c(Br)c(=O)[nH]1,inactive
2,OC(C#CCN1CCCC1)(c1ccccc1)c1ccccc1,inactive
3,Nc1ccc(S(=O)(=O)NCc2ccccc2)cc1,inactive
4,CC(C)Nc1cccnc1N1CCN(C(=O)c2cc3cc(NS(C)(=O)=O)ccc3[nH]2)CC1,inactive
5,NS(=O)(=O)c1cc2c(cc1Cl)NC(CC1CCCC1)NS2(=O)=O (configuration not stated),inactive
6,C=C1c2cccc(O)c2C(O)=C2C(=O)[C@]3(O)C(O)=C(C(N)=O)C(=O)[C@@H](N(C)C)[C@@H]3[C@@H](O)[C@H]12,inactive
7,Cc1cc(CC(=O)O)c(C)n1-c1ccc(Cl)cc1,inactive
8,CO[C@]12C[C@@H](COC(=O)c3cncc(Br)c3)CN(C)[C@@H]1Cc1cn(C)c3cccc2c13,inactive
9,O=C(NC1CCN(CCc2c[nH]c3ccccc23)CC1)c1ccccc1,inactive
10,Clc1cccc(C(c2ccc3nc[nH]c3c2)n2ccnc2)c1 (configuration not stated),inactive
11,Cc1c(-c2ccccc2)oc2c(C(=O)OCCN3CCCCC3)cccc2c1=O,inactive
12,O=C(O)C(Cc1cc(I)c(O)c(I)c1)c1ccccc1 (configuration not stated),inactive
13,CC(C)(C)NCC(O)COc1cccc2c1C[C@H](O)[C@H](O)C2 (some centres not stated),inactive
14,Cc1nc(-c2ccc(Cl)cc2)oc1COC(C)(C)C(=O)O,inactive
15,NCc1ccccc1Sc1ccccc1CO,inactive
16,C[N+]1(C)CCC(=C(c2ccccc2)c2ccccc2)CC1,inactive

# Assay: qHTS of pediatric cancer cell lines to identify multiple opportunities for drug repurposing: Primary screen for MG 63 (6-TG R) cells (AID 1347105); note: nearly all actives have a fitted effect of over 50% in size; note: potency is the fitted concentration of half-maximal effect
# Settings: MG 63 (6-TG R) viability, CellTiter-Glo, 48 h; series mostly up to 46 µM
# How it was run: as §1
row,Structure (SMILES),Potency
1,C[N+]1(CC2COC(c3ccccc3)(C3CCCCC3)O2)CCCCC1 (configuration not stated),inactive
2,C=C[C@H]1CN2CC[C@H]1C[C@H]2[C@H](O)c1ccnc2ccc(OC)cc12,inactive
3,CN(C)C(=O)Nc1ccc(Cl)c(Cl)c1,inactive
4,C[C@@H](O)[C@H]1C(=O)N2C(C(=O)O)=C(S[C@@H]3CN[C@H](CNS(N)(=O)=O)C3)[C@H](C)[C@H]12,inactive
5,CCOCCn1c(N2CCCN(C)CC2)nc2ccccc21,inactive
6,Cc1ccc(O)c([C@H](CCN(C(C)C)C(C)C)c2ccccc2)c1,inactive
7,N#CCC(=O)NN,inactive
8,COc1cc(N)c(Cl)cc1C(=O)NC1CCN(Cc2ccccc2)CC1,inactive
9,CCCCN=C(N)N=C(N)N,inactive
10,CC(C)Cc1ccc(CC(=O)O)cc1,inactive
11,Oc1c(Cl)cc(Cl)c(Cl)c1Cc1c(O)c(Cl)cc(Cl)c1Cl,6.68 µM (active)
12,CC(C)n1c(/C=C/[C@@H](O)C[C@@H](O)CC(=O)O)c(-c2ccc(F)cc2)c2ccccc21,0.841 µM (active)
13,CC(=O)Nc1ccc(S(=O)(=O)Nc2ccc([N+](=O)[O-])cc2)cc1,inactive
14,Cc1c[nH]c2ccccc12,inactive
15,CCCCCCCCOc1ccc(C(=O)c2ccccc2)c(O)c1,inactive
16,Nc1nc(-c2ccccc2)c(Br)c(=O)[nH]1,inactive
17,OC(C#CCN1CCCC1)(c1ccccc1)c1ccccc1,inactive
18,Nc1ccc(S(=O)(=O)NCc2ccccc2)cc1,inactive
19,CC(C)Nc1cccnc1N1CCN(C(=O)c2cc3cc(NS(C)(=O)=O)ccc3[nH]2)CC1,inactive
20,NS(=O)(=O)c1cc2c(cc1Cl)NC(CC1CCCC1)NS2(=O)=O (configuration not stated),inactive
21,C=C1c2cccc(O)c2C(O)=C2C(=O)[C@]3(O)C(O)=C(C(N)=O)C(=O)[C@@H](N(C)C)[C@@H]3[C@@H](O)[C@H]12,inactive
22,Cc1cc(CC(=O)O)c(C)n1-c1ccc(Cl)cc1,inactive
23,CO[C@]12C[C@@H](COC(=O)c3cncc(Br)c3)CN(C)[C@@H]1Cc1cn(C)c3cccc2c13,inactive
24,O=C(NC1CCN(CCc2c[nH]c3ccccc23)CC1)c1ccccc1,inactive
25,Cc1nc(-c2ccc(Cl)cc2)oc1COC(C)(C)C(=O)O,inactive
26,CCO[C@@H]1O[C@H](C(COCc2ccccc2)OCc2ccccc2)[C@H](OCc2ccccc2)[C@H]1O (some centres not stated),10.6 µM (active)
